Laboratory results from PubChem BioAssay (Tox21).
A number with no mark means an inactive call. Inconclusive results are not listed. Entries that show only a call come without a potency. The source made the active and inactive calls. Unless noted, the call rests on the fitted dose curve.

Assays:
[1] = Nuclear factor erythroid 2-related factor 2/antioxidant responsive element (Nrf2/ARE) small molecule agonists: qHTS cell viability counter screen in human keratinocytes (AID 1919968; active means well fitted curve in the direction sought with a large enough effect in the repeat runs; an effect the other way counts as inactive or inconclusive; further: nearly all actives have a fitted effect of over 55% in size)
Method in brief: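 KeratinoSens cells (HaCaT keratinocytes stably carrying an ARE-luciferase reporter) were seeded at 1,500 cells/well and rested 5 h at 37 C/5% CO2. They were then exposed to compounds in DMSO for 23 h. Viability was read by CellTiter-Fluor fluorescence after 1 h.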

[2] = Nuclear factor erythroid 2-related factor 2/antioxidant responsive element (Nrf2/ARE) small molecule agonists: luciferase reporter gene qHTS assay in human keratinocytes (AID 1919969); further: nearly all actives have a fitted effect of over 35% in size; further: potency means the concentration at half of the fitted maximal effect
[3] = target: Gonadotropin-releasing hormone receptor (Homo sapiens) (UniProt P30968); assay: Human gonadotropin-releasing hormone receptor (GnRHR) small molecule agonists, calcium flux assay in GnRHR-HEK293 cells (AID 1920063); further: nearly all actives have a fitted effect of over 35% in size
Method in brief: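 HEK293 cells stably expressing human GnRHR were plated 18 h at 37 °C, loaded with calcium dye 1 h at 37 °C, then given compound in agonist mode; fluorescence (Ex/Em 480/540) read kinetically for 3 min at 1 s intervals.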

[4] = target: KiSS-1 receptor (Homo sapiens) (UniProt Q969F8); assay: Human kisspeptin (KISS1R) small molecule agonists, calcium flux assay in KISS1R-HEK293 cells (AID 1920064; active means well fitted curve in the direction sought with a large enough effect in the repeat runs; an effect the other way counts as inactive or inconclusive)
Method in brief: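 HEK293 cells stably expressing human KISS1R were plated 18 h at 37 °C, loaded with calcium dye for 1 h at 37 °C, then given compound by pin tool. Fluorescence (Ex/Em 480/540) was read kinetically for 3 min.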

[5] = G protein-coupled receptor (GPCR) small molecule agonists, calcium flux assay: HEK293 wild type cell line counter screen (AID 1920065)
Method in brief: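 Cells were plated and cultured 18 h at 37 C/5% CO2, then loaded with calcium dye for 1 h at 37 C. Compounds in DMSO were pin-transferred in agonist mode, and fluorescence (Ex/Em 480/540) was read kinetically for 3 min at 1 s intervals.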

[6] = p53 small molecule agonists, cell-based qHTS assay with human liver microsomes (AID 1963577)
Method in brief: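 p53RE-bla reporter cells were pre-incubated 5 h at 37 C, then treated with compounds plus human liver microsomes (0.5 mg/mL final) and NADPH (0.5 mg/mL final) for 16 h at 37 C. Beta-lactamase activity was read by LiveBLAzer fluorescence after 2 h at room temperature.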

[7] = p53 small molecule agonists, cell-based qHTS assay with rat liver microsomes (AID 1963578)
Method in brief: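 p53RE-bla cells were exposed to compounds together with rat liver microsomes (0.5 mg/mL final) and NADPH (0.5 mg/mL final) for 16 h at 37 C, then read by LiveBLAzer beta-lactamase fluorescence after 2 h at room temperature.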

[8] = p53 small molecule agonists, cell-based qHTS assay with human liver microsomes: qHTS cell viability counter screen (AID 1963579); further: nearly all actives have a fitted effect of over 45% in size
Method in brief: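 p53RE-bla cells (4,000/well) were pre-incubated 5 h at 37 C, then given compounds in DMSO plus human liver microsomes (0.5 mg/mL final) and NADPH (0.5 mg/mL final) for 16 h at 37 C. Viability was read by CellTiter-Glo luminescence.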

[9] = p53 small molecule agonists, cell-based qHTS assay with rat liver microsomes: qHTS cell viability counter screen (AID 1963580); further: nearly all actives have a fitted effect of over 45% in size
Method in brief: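 Intracellular ATP, by CellTiter-Glo luminescence, defines viability. HCT-116 p53RE-bla cells, 4,000 per well, were compound-treated in the presence of rat liver microsomes and NADPH for 16 h at 37 C.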

[10] = p53 small molecule agonists, cell-based qHTS assay: qHTS cell viability counter screen (AID 1963581); further: nearly all actives have a fitted effect of over 45% in size
Method in brief: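 p53RE-bla HCT-116 cells were exposed to compounds for 16 h at 37 C; after the beta-lactamase FRET read in the same wells, CellTiter-Glo was added and luminescence (intracellular ATP) read after 30 min at room temperature.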

[11] = p53 small molecule agonists, cell-based qHTS assay (AID 1963582; active means well fitted activation curve with a large enough effect in the signal ratio in the repeat runs, not every such curve was filed as active; the % refers to the signal ratio)
Method in brief: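 p53RE-bla beta-lactamase reporter cells rested 5 h at 37 C/5% CO2, then received compounds in DMSO by pin transfer and were incubated 16 h at 37 C. LiveBLAzer B/G FRET substrate was loaded for 2 h at room temperature before fluorescence reading.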

[12] = target: 5-hydroxytryptamine receptor 2A (Homo sapiens) (UniProt P28223); assay: 5-hydroxytryptamine receptor 2A (HTR2A) small molecule antagonists, cell-based qHTS assay (AID 1963586); further: nearly all actives have a fitted effect of over 45% in size
Method in brief: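 Antagonist-mode intracellular calcium assay: DOI (4 nM) added after 5 min compound pre-incubation at room temperature to dye-loaded HTR2A-CHO cells. Fluorescence followed for 3 min, sampled every second.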

[13] = target: 5-hydroxytryptamine receptor 2A (Homo sapiens) (UniProt P28223); assay: 5-hydroxytryptamine receptor 2A (HTR2A) small molecule agonists, cell-based qHTS assay (AID 1963587); further: nearly all actives have a fitted effect of over 30% in size
Method in brief: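 Kinetic calcium-flux fluorescence (2 min, 1 sec intervals) after compound addition in agonist mode. HTR2A-CHO cells were cultured 18 h, then dye-loaded 1 h at 37 C.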

[14] = target: Muscarinic acetylcholine receptor M1 (Homo sapiens) (UniProt P11229); assay: Cholinergic receptor muscarinic 1 (CHRM1) small molecule antagonists, cell-based qHTS assay (AID 1963588); further: nearly all actives have a fitted effect of over 40% in size
Method in brief: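 CHRM1-CHO calcium-flux assay, antagonist mode. Cells were seeded 18 h, dye-loaded 1 h at 37 C and given compound for 5 min at RT, then acetylcholine was added at 50nM. FDSS fluorescence was read 3 min; 15 concentrations, three runs.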

[15] = target: Muscarinic acetylcholine receptor M1 (Homo sapiens) (UniProt P11229); assay: Cholinergic receptor muscarinic 1 (CHRM1) small molecule agonists, cell-based qHTS assay (AID 1963589); further: nearly all actives have a fitted effect of over 35% in size
Method in brief: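 CHO cells stably expressing human CHRM1, seeded 18 h at 37 C/5% CO2, dye-loaded 1 h at 37 C, then given compound in agonist mode; intracellular calcium fluorescence read kinetically at 1 s intervals. Fifteen concentrations, three independent runs.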

[16] = cAMP Responsive Elements (CRE) small molecule antagonists, cell-based qHTS assay (AID 1963591; active means well fitted inhibition curve with a large enough effect in the signal ratio in the repeat runs, not every such curve was filed as active; the % refers to the signal ratio)
Method in brief: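 CRE-bla HEK293T cells were plated 18 h at 37 °C/5% CO2, pinned with compound in DMSO, then stimulated with NKH477 at 0.25 uM final for 3 h. LiveBLAzer B/G FRET substrate was added and plates incubated 2 h at room temperature.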

[17] = target: Beta-2 adrenergic receptor (Homo sapiens) (UniProt P07550); assay: Adrenergic beta2 receptor (ADRB2) small molecule antagonists, cell-based qHTS assay (AID 1963592); further: series mostly up to about 92 µM; nearly all actives have a fitted effect of over 50% in size
Method in brief: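 Cells (CHO, stable ADRB2 overexpression) incubated 18-20hr at 37C; compounds added from DMSO; agonist mix (1nM isoproterenol, 100uM IBMX, 25uM Ro-20-1724) added; 0.5hr RT; d2-cAMP and anti-cAMP-cryptate added; 1hr RT; 665/615 nm read.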

[18] = target: D(2) dopamine receptor (Homo sapiens) (UniProt P14416); assay: Dopamine D2 receptor (DRD2) small molecule agonists, cell-based qHTS assay (AID 1963594); further: nearly all actives have a fitted effect of over 35% in size
Method in brief: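 cAMP accumulation in DRD2-HEK293 cells measured by HTRF after 1 h detection; compounds added 10 min before NKH477 (200nM […]) forskolin-analogue stimulation, 30 min at room temperature, with Ro20-1724 present at 0.1 mM final.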

[19] = target: D(2) dopamine receptor (Homo sapiens) (UniProt P14416); assay: Dopamine D2 receptor (DRD2) small molecule antagonists, cell-based qHTS assay (AID 1963595; active means well fitted inhibition curve with a large enough effect in the signal ratio in the repeat runs, with a control signal flat; the % refers to the signal ratio)
Method in brief: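 In this cell-based antagonist screen, compounds act for 10 min at room temperature before a 30 min challenge with 12 nM quinpirole and 200 nM NKH477. cAMP is quantified by HTRF competition in DRD2-HEK293 cells containing 0.1 mM Ro20-1724.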

Chain of Muscarinic acetylcholine receptor M1 (Homo sapiens) (P11229 whole entry, looked up): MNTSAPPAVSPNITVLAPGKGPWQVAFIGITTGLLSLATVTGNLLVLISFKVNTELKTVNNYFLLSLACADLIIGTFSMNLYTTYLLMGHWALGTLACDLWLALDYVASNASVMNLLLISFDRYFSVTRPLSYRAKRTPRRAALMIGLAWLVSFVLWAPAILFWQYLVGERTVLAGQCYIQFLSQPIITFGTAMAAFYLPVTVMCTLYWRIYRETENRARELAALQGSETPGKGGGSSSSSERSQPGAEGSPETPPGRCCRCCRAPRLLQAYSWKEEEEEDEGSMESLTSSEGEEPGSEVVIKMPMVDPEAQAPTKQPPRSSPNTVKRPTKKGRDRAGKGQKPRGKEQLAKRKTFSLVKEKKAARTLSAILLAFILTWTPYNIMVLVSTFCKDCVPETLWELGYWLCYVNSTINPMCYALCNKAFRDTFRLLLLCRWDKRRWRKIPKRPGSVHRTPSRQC
Chain of KiSS-1 receptor (Homo sapiens) (Q969F8 whole entry, looked up): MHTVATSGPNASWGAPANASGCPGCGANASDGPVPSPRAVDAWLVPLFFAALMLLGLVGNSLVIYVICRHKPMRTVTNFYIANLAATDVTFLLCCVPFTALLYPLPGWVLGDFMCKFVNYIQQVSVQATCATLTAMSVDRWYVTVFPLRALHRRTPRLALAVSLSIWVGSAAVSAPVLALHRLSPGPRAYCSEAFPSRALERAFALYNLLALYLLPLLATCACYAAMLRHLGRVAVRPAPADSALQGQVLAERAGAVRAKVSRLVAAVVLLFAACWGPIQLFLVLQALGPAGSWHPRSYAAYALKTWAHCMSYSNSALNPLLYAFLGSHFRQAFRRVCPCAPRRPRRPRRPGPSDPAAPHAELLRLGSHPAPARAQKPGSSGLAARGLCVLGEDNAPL
Chain of Gonadotropin-releasing hormone receptor (Homo sapiens) (P30968 whole entry, looked up): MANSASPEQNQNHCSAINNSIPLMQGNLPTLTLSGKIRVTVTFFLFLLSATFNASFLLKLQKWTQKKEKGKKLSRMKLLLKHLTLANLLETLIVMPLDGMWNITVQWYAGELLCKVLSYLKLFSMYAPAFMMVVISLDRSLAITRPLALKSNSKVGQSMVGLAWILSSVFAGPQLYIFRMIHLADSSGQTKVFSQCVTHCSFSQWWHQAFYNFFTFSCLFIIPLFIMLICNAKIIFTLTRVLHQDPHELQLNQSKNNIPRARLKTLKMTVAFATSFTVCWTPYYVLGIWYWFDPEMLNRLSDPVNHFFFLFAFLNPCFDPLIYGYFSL
Chain of D(2) dopamine receptor (Homo sapiens) (P14416 whole entry, looked up): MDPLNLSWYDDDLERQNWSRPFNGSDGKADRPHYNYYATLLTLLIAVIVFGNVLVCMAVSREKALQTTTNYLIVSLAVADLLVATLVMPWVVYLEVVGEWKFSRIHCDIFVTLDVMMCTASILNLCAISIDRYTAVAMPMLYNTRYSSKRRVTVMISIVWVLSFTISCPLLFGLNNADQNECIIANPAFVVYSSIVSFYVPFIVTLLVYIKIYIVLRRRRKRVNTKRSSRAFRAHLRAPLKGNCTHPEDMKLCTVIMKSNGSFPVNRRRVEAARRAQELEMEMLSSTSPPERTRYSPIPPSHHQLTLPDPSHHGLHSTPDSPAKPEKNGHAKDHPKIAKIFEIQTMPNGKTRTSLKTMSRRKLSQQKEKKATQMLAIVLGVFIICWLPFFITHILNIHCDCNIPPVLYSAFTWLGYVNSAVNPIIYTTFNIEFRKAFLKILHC
Chain of 5-hydroxytryptamine receptor 2A (Homo sapiens) (P28223 whole entry, looked up): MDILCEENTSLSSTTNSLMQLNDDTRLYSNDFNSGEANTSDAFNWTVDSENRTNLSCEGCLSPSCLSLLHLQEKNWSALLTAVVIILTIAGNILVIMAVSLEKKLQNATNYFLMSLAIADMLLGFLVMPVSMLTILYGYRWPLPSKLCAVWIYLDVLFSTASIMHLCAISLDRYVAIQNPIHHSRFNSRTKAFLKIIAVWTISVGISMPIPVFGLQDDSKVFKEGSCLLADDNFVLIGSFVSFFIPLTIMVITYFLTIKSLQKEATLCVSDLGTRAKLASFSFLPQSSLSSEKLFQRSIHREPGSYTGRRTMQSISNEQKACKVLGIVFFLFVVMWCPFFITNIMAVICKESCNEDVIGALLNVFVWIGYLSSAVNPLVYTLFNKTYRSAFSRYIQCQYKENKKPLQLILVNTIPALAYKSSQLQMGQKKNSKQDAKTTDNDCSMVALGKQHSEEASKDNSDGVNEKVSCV
Chain of Beta-2 adrenergic receptor (Homo sapiens) (P07550 whole entry, looked up): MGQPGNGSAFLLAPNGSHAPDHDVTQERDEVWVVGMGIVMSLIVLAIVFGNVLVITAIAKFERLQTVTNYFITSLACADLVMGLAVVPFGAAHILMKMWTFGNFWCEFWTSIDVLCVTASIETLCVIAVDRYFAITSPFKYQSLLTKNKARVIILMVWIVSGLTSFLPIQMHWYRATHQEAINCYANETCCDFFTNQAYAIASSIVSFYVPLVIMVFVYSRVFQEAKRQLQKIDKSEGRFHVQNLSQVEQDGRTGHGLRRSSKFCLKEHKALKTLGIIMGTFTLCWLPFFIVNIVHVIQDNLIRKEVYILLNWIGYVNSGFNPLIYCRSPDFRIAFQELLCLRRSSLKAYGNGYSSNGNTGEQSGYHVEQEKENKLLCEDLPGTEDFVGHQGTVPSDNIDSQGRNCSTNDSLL

Row | SMILES | Potency [1] | Potency [2] | Potency [3] | outcome [4] | outcome [5] | Potency [6] | Potency [7] | Potency [8] | Potency [9] | Potency [10] | Potency [11] | Potency [12] | Potency [13] | Potency [14] | Potency [15] | Potency [16] | Potency [17] | Potency [18] | Potency [19]
1 | O=c1c(O)c(O)c1=O | inactive | inactive | inactive | inactive | inactive | inactive | inactive | inactive | inactive | inactive | inactive | inactive | inactive | inactive | inactive | inactive | inactive | inactive | 
2 | O=C(O)c1ccc2cc(O)ccc2c1 | inactive | inactive | inactive | inactive | inactive | inactive | inactive | inactive | inactive | inactive | inactive | inactive | inactive | inactive | inactive |  | inactive | inactive | inactive
3 | CC(C)COC(=O)COc1cc(Cl)c(Cl)cc1Cl | inactive | inactive | inactive | inactive | inactive | inactive | inactive | inactive | inactive | inactive | inactive | inactive | inactive | inactive | inactive | inactive | inactive | inactive | inactive
4 | c1ccc(CCNc2nc(-c3ccccc3)cs2)cc1 | inactive | 0.596 µM (active) | inactive | inactive | inactive | inactive | inactive | inactive | inactive | inactive | inactive | inactive | inactive | inactive | inactive | inactive |  | inactive | 
5 | CC[N+](C)(CC)CCOC(=O)C(O)(c1ccccc1)C1CCCCC1 (stereo not drawn) | inactive | inactive | inactive | inactive | inactive | inactive | inactive | inactive | inactive | inactive | inactive | inactive | inactive | inactive | inactive | inactive | inactive | inactive | inactive
6 | C#CC(C)(CC)OC(=O)c1ccccc1C(=O)O (stereo not drawn) | inactive | inactive | inactive | inactive | inactive | inactive | inactive | inactive | inactive | inactive | inactive | inactive | inactive | inactive | inactive | inactive | inactive |  | inactive
7 | CCCCCCCC/C=C/C(=O)O | inactive | inactive | inactive | inactive | inactive | inactive | inactive | inactive | inactive | inactive | inactive | inactive | inactive | inactive | inactive | inactive | inactive | inactive | inactive
